# A selection: hits, their analogues and other compounds. The true share with any hit is near 6.7%.
# KB-3-1 tox – kills parental KB-3-1 adenocarcinoma cells; KB-3-1 viability, CellTiter-Glo ATP luminescence, 72 h; Potency, µM (highest dose often 46.1 µM), usual class: cytotoxic; actives 1.4% (n = 400,000); further: on the % scale 0 is the no-effect control and ±100 the full control effect; nearly all actives have a fitted effect of over 60% in size
#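 KB-3-1 parental drug-naive adenocarcinoma cells in DMEM/10% FBS, incubated 72 h at 37 C with pin-transferred compounds across a concentration series. Viability by CellTiter-Glo luminescence; concentration-response curves fitted after normalization.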
# KB-V1 cytotox – kills drug-selected multidrug resistant KB-V1 cells. KB-V1 MDR cells viability, CellTiter-Glo, 72 h. Potency, µM (top dose mostly 46.1 µM), hits mostly cytotoxic. actives 3.4% (n = 400,000); further: on the % scale 0 is the no-effect control and ±100 the full control effect; nearly all actives have a fitted effect of over 60% in size
#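 Cells of the MDR subline KB-V1 are plated, dosed with compound at multiple concentrations, and incubated 72 h at 37 degrees C; CellTiter-Glo is then added and luminescence read after 10 min.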
# MCF10A rereplic – inducers of DNA re-replication in MCF 10A breast cells | AID 624296 | MCF 10A DNA re-replication, Hoechst nuclear intensity, 48 h | Potency, µM (doses to about 46.1 µM), for the others: at the top dose activity, positive = re-replication, most hits filed as activators | actives 2.9% (n = 350,000); further: % of control where 0% means no effect; nearly all actives have a fitted effect of over 50% in size
# PINK1 modulator – changes PINK1 expression | PINK1 immunofluorescence, high-content cytometry, 24 h | actives 0.2% (n = 410,000) | Potency, µM (series often up to 76.6 µM), for inactives: top-dose activation (PINK1 increase), usual class: activators; active means well fitted activation curve with a large enough effect; inconclusive means small, poorly fitted or top-dose-only effect; cell line not stated here; further: % of control where 0% means no effect; nearly all actives have a fitted effect of over 65% in size
#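 Decision-based qHTS: stable cells, 24 h exposure to five compound concentrations, CCCP as control. Fixed cells stained for PINK1 plus nuclear, mitochondrial and cell markers, cytometer read.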
# SW480 rereplic – inducers of DNA re-replication in SW480 colon cancer cells; SW480 DNA re-replication, Hoechst DNA content imaging, 48 h; Potency, µM (highest dose often 46.1 µM), for the others: at the highest dose re-replication activation, hits mostly activators; actives 1.8% (n = 340,000); further: % of control where 0% means no effect; nearly all actives have a fitted effect of over 55% in size
#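 DNA re-replication was detected as more nuclei of elevated Hoechst intensity after 48 hr exposure to compound (23 nL pinned per well of 250 cells).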
# An asterisk follows results filed as active; i = inactive; ? = inconclusive; . = no result shown; [ ] = another dose, or the depositor's remark. Unless noted, the call rests on the fitted dose curve; in most records, active means well fitted curve in the direction sought with a large enough effect; inconclusive means small, poorly fitted or top-dose-only effect, or another doubt; inactive means no such curve, though single readings can be large; an effect the other way counts as inactive or inconclusive. Potency means the concentration at half of the fitted maximal effect.
SMILES,KB-3-1 tox,KB-V1 cytotox,MCF10A rereplic,PINK1 modulator,SW480 rereplic
COc1ccc(-n2c(-c3cc(-c4ccccc4)sc3N)n[nH]c2=S)cc1,?,i,-2%,0%,5%
CC1(C)CC(=O)c2sc(NC(=O)CCS(=O)(=O)c3ccccc3)nc2C1,21µM*,i,23µM*,4%,-2%
O=C(N/N=C/C1=Cc2ccccc2OC1)c1ccncc1,i,i,?,4%,18µM*
O=C1N/C(=N\N=C\c2cccs2)SC1Cc1ccc(Cl)cc1Cl (stereo not drawn),7.3µM*,?,21%,?,-82%
Cn1nc(C(F)(F)F)c(C(=O)Nc2ccc(F)cc2F)c1Sc1cccc(Cl)c1,i,16µM*,?,15%[38.3 µM],?
Cc1ccc(N(CC(=O)Nc2ccc(Br)c(C)c2)S(=O)(=O)c2c(C)[nH]c(=O)[nH]c2=O)cc1,i,i,?,1%,-1%
O=C(c1ccccc1)c1nn(-c2ccc(Cl)cc2)cc1C(=O)c1cc2ccccc2oc1=O,?,7.3µM*,?,10%,5%
CCOC(=O)C1CCN(C(=O)c2ccc(S(=O)(=O)Nc3ccccc3Cl)cc2)CC1,i,?,1%,0%,-10%
COc1ccccc1NC(=O)O/N=C(\N)c1ccccc1,i,i,?,1%,12µM*
CC1(C(=O)Nc2ccc(F)c(Cl)c2)Cc2c(-c3cccc(C(N)=O)c3)ccnc2O1 (stereo not drawn),i,?,.,1%,.
CCCn1c(O)c(N=NC(=O)c2ccco2)c2ccccc21,?,2.6µM*,14%,1%,4%
COCCNC(=O)C1(C)CCCN(C(=O)c2cc(C)on2)C1 (stereo not drawn),i,i,.,3%,.
CCOC(=O)c1[nH]c(C)c(C(=O)NCc2ccccc2Cl)c1C,i,i,.,1%,.
CCn1c2ccccc2c2cc(NC(=O)COc3ccc(OC)cc3)ccc21,i,i,0%,2%,-11%
O=C(Nc1ccc(Oc2cccnc2)cc1)c1ccccc1F,?,16µM*,2%,-4%,-1%
Cc1ccc(-c2nnn3c2nc(NC2CCC(C)CC2)c2ccccc23)cc1 (stereo not drawn),i,i,.,2%,.
CCCCc1c(-c2cccc(F)c2)ncn1CCc1ccccc1OC,?,12µM*,.,-1%,.
CN(C)c1ccc(/C=C/c2ccnc3ccc(I)cc23)cc1,?,i,.,2%,.
Cc1ccc(NC(=O)C2(C)CCN2C(=O)Cc2ccc(-c3ccccc3)cc2)cc1 (stereo not drawn),?,?,.,5%,.
CCc1noc(C)c1C(=O)N1CCOc2ccc(CN3CCCC(C(=O)c4cccnc4)C3)cc2C1 (stereo not drawn),.,.,.,-1%,.
Nc1ccc(N=Nc2ccccc2)c(N)n1,i,?,5%,-1%,-25%
CCCCNc1ccc2c3c(cccc13)C(=O)N(CCCC)C2=O,i,?,7.3µM*,?,21µM*
C=C1C(=O)[C@]23C[C@H]1CCC2[C@]1(C)CCC[C@@](C)(C(=O)O)C1C[C@@H]3O (stereo partly drawn),8.2µM*,?,.,0%,.
O=C(Nc1ccc(Cl)cc1)C1CCN(C(=O)NC2CCCCC2)CC1,i,i,0%,16%,-3%
COC(=O)/C=C/CC(C)OS(N)(=O)=O (stereo not drawn),i,i,8%,-2%,1%
SMILES,KB-3-1 tox,KB-V1 cytotox,MCF10A rereplic,PINK1 modulator,SW480 rereplic
CCCOc1cccc(C(=O)N/N=C/c2ccoc2)c1,i,i,-11%,-1%,3%
CS(=O)(=O)N1CCC2(CC1)CN(C(c1ccccc1)c1ccccc1)C2,.,.,.,0%,.
C=CCSc1nc(=O)n2ccc(C)cc2n1,i,i,2%,1%,-15%
COc1cc(Nc2c3c(nc4ccccc24)CCC3)cc(OC)c1OC,2.3µM*,3.7µM*,8.2µM*,26%,13µM*
CC(C)NC(=O)C1(C)CCN1C(=O)c1ccc(F)c(Cl)c1 (stereo not drawn),i,i,.,2%,.
COc1ccc(-c2nn(C)c3sc(C(=O)N4CCN(c5cc(Cl)ccc5C)CC4)cc23)cc1OC,i,i,.,0%,.
CCN1CCN(C(=S)c2ccc(Cl)c(Cl)c2)CC1,i,15µM*,2%,0%,-1%
COc1c2c(c3c(c1OC)c(=O)c1ccccc1n3C)OCO2,i,13µM*,10%,-4%,15%
CN(C)C=NC1=NN(c2cccc(C(F)(F)F)c2)CC1,21µM*,2.1µM*,14%,0%,-4%[9.22 µM]
Cc1ccc(S(=O)(=O)CC(=O)Nc2nc(-c3ccccc3)cs2)cc1,i,18µM*,-11%,1%,16%
CCOc1cccc(C(=O)Nc2ccc3oc(Cc4ccc(Cl)cc4)nc3c2)c1,?,?,?,0%,?
C=CC12C=CC=CN1C(C(=O)OC)=C(C(=O)OC)C(C(=O)OC)=C2C(=O)OC (stereo not drawn),i,18µM*,-10%,-2%,-90%
COc1ccc(-n2c(SCC(=O)NC3CCCCC3)nc3c([nH]c4ccccc43)c2=O)cc1,i,i,.,-3%,.
O=C(Nc1ncc2c(n1)-c1ccccc1CC2)c1cccc(Cl)c1,10µM*,?,13µM*,2%,?
Clc1ccc2c(NCCNC3CCCCC3)ccnc2c1,?,?,?,-5%,6.5µM*
CN(C)[C@H]1N(C(=O)c2ccc(Br)cc2)N=C2c3ccccc3S(=O)(=O)N21,i,8.2µM*,3%,-2%,-3%
O=[N+]([O-])c1ccc(-c2cn3ccccc3n2)cc1,i,?,-1%,6%,-10%
CCOc1ccc(-n2c(C)nnc2SCC(=O)N(CC)CC)cc1,i,16µM*,14%,-23%[38.3 µM],-8%
O=c1[nH]c(NCc2ccccc2)nc2c1CCC2,i,i,1%,-1%,-7%

# Source: PubChem
